# Experimental data reported in the supplement of paper PMC7156485.
# Test system: HCC1569
# Test: H1.0 immunofluorescence intensity relative to DMSO (% of DMSO); higher = stronger H1.0 induction, active = 140 or more
# Conditions: concentration: 10 µM; 24 h
# In short: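 HCC1569 and TDF cells (800 per well, 384-well plates, RPMI with 10% FBS) were treated with compounds at 10 µM for 24 h at 37 °C, in triplicate. Cells were fixed in 3.7% formaldehyde and stained with a rabbit anti-H1.0 antibody, an AlexaFluor 647 secondary and DAPI; six fields per well were imaged at ×10. H1.0 nuclear intensity or cell number is expressed as percent of the plate DMSO control, taking the median of replicates. HCC1569 values were smoothed for positional effects.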
# 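Note: TDF is a line of transformed human dermal fibroblasts of mesenchymal origin.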
row,Structure (SMILES),H1.0 immunofluorescence intensity
1,CC1(COc2ccc(CC3SC(=O)NC3=O)cc2)CCCCC1 (stereo not given) [Ciglitizone],90.5 (inactive)
2,CN(Cc1ccc(C(C)(C)C)cc1)Cc1cccc2ccccc12 [Butenafine],100 (inactive)
3,Cc1c(O)cc2c(c1C)OC(C)(CCCC(C)CCCC(C)CCCC(C)C)CC2 [D-γ-Tocopherol],102 (inactive)
4,COC(=O)C1C(O)CCC2CN3CCc4c([nH]c5ccccc45)C3CC21.Cl (stereo not given) [Yohimbine hydrochloride],107 (inactive)
5,O=S1(=O)CCN(CN2CCS(=O)(=O)NC2)CN1,94 (inactive)
6,C=C1NC(=O)C2=C(CCSC2)N1,92.2 (inactive)
7,Cc1[nH]ccc2c1[nH]c1cc(=O)ccc12.Cl.O.O,94.2 (inactive)
8,COc1cc(C2c3cc4c(cc3C(OC3OC5COC(C)OC5C(O)C3O)C3COC(=O)C23)OCO4)cc(OC)c1O (stereo not given) [Etoposide],95.1 (inactive)
9,Nc1nc(N)c2nc(CNc3ccc(C(=O)NC(CCC(=O)O)C(=O)O)cc3)cnc2n1 (stereo not given) [Aminopterin],75.9 (inactive)
10,CCOC([O-])=Nc1c[n+](N2CCOCC2)no1 [Molsidomine],94 (inactive)
11,"CCCCCC#CCC#CCC#CCC#CCCCC(=O)O [5,8,11,14-Eicosatetraynoic acid]",103 (inactive)
12,CCCCCCCCCC(=O)O [Decanoic acid],103 (inactive)
13,CS(=O)(=O)O.CSc1ccc2c(c1)C(N1CCN(C)CC1)Cc1ccccc1S2 (stereo not given) [Methiothepin mesylate],128 (inactive)
14,COc1c(N2CC3CCCNC3C2)c(F)cc2c(=O)c(C(=O)O)cn(C3CC3)c12.Cl (stereo not given) [Moxifloxacin.HCl],97.9 (inactive)
15,O=C1c2ccccc2-c2n[nH]c3cccc1c23 [JNK Inhibitor II],144 (active)
